In PubChem BioAssay (NCI):
Where “and” joins values, the source holds several entries; their conditions need not be identical. Equal values may be shown once. About 83,000 compounds went through this panel and 20% of them were active in at least one assay; those are over-represented in the sample as a whole.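 Step 1: grow cells in 96-well plates. Step 2: add test compound at a single concentration. Step 3: incubate 48 h. Step 4: record percent growth.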 A number with no mark means an inactive call. Calls of active or inactive are those of the source. How the source made its calls: active means growth percent below 10; inactive means the rest.

System: MDA-MB-468 breast
Experiment: NCI-60 one-dose screen, 48 h (100 = growth as untreated, 0 = no growth, -100 = all killed)
Conditions: 10 µM unless noted

SMILES	growth
CCOC(=O)[C@@H]1[C@H](c2ccccc2)[C@H]([N+](=O)[O-])[C@H](c2cn(-c3ccccc3)nc2C)N1Cc1ccccc1	82.9%
O=C(Nc1ccc(-n2cc(-c3ccncc3)c(-c3ccc(O)c(Cl)c3)n2)cc1)c1cc(C(F)(F)F)cc(C(F)(F)F)c1	64.9%
NC(CCc1nc2ccccc2c(=O)[nH]1)C(=O)O (stereo not drawn)	105%
Cc1ccc(NC(=O)c2ccc(CN3CCN(C)CC3)c(I)c2)cc1Oc1ccc(-c2[nH]nc3ncnc(N)c23)cc1	105%
C[C@@H](C[C@H](CCOCc1cccnc1)c1ccccc1)c1cc2ccccc2o1	99.5%
NS(=O)(=O)c1ccc(N/C=C/C(=O)c2cc3ccccc3oc2=O)cc1	90.4%
CC(=O)Nc1c(C(=O)Nc2ccccc2)sc2nc3c(cc12)C(OC(C)=O)CCC3 (stereo not drawn)	90.5%
COc1ccc(-c2nnc(COc3ccc(Cl)cc3Cl)o2)cc1OC	71.9%
COc1cc(/C=C2\CN(C)C/C(=C\c3cc(CN4CCCC4)c(O)c(OC)c3)C2=O)cc(CN2CCCC2)c1O	41.8%
N#CC1=C(N)OC2=C(C(=O)CCC2)C1c1ccco1 (stereo not drawn)	115%
CC(=O)C1CCCCC1	102%
COC(=O)C(Cc1ccccc1)NS(=O)(=O)/N=C1\NC(=O)NC1=C(Cl)Cl (stereo not drawn)	16.3%
COc1ccc(-c2cc(-c3cccnc3)nc3sc4c(=O)n(-c5ccc(C)cc5)nnc4c23)cc1OC	88%
O=c1[nH]c(=O)n(C2C[C@@H](O)[C@@H](CO)O2)cc1F (stereo partly drawn)	-3.59% (active)
O=CNc1c(Cl)cc2c(c1Cl)Cc1cc([N+](=O)[O-])ccc1-2	-3.02% (active)
CC1CCN(C(=O)CCCl)c2ccccc21 (stereo not drawn)	108%
CC(=O)OC[C@]12CC[C@@H](C(=O)/C=C/c3cccnc3)[C@@H]1[C@H]1CC[C@@H]3[C@@]4(C)CC[C@H](OC(C)=O)C(C)(C)[C@@H]4CC[C@@]3(C)[C@]1(C)CC2	-44% (active)
CCN(CCO)CC(C)Nc1ccc([N+](=O)[O-])c2sc3ccccc3c(=O)c12 (stereo not drawn)	21%
COc1cc(-c2csc(NC(=O)Nc3cc(C(F)(F)F)cc(C(F)(F)F)c3)n2)cc(OC)c1OC	4.77% (active)
COc1cc2c3c(n(C4CCN(C)CC4)c(=O)c2cc1OC)-c1cc2c(cc1C3=O)OCO2	31.6%
CCOC(=O)NCCc1ccccc1	112%
NS(=O)(=O)c1ccc(-n2nc(-c3ccccc3)ccc2=O)cc1	104%
S=C(c1ccc2c(c1)OCO2)N1CCN(c2cccc(Cl)c2)CC1	6.42% (active)
Cc1ccc2c(Cn3cc(CSc4nc5ccccc5o4)nn3)cc(=O)oc2c1	113%
COc1ccc(/C=N/Nc2cc(=O)[nH]c3ccc(Cl)cc23)cc1	78%
COc1ccc2nc(Cl)cc(C)c2c1	94.1% and 91.3%

SMILES	growth
C=C(C)[C@@H]1CC[C@]2(C(=O)OCCCC[P+](c3ccccc3)(c3ccccc3)c3ccccc3)CC[C@]3(C)[C@H](CC[C@@H]4[C@@]5(C)CC[C@H](OC(=O)C(Cl)Cl)C(C)(C)[C@@H]5CC[C@]43C)[C@@H]12	-61.7% (active)
COc1ccc(/C=C/C(=O)c2ccc(NC(=O)CSc3nnc(-c4cc(OC)c(OC)c(OC)c4)o3)cc2)cc1	-60.5% (active)
CCOC(=O)C1CCCN1C(=O)C1(NC(C)=O)CCCC1 (stereo not drawn)	98.9%
Cc1cc(C)n(-c2nc(-c3cccs3)c(C#N)c(=O)[nH]2)n1	112%
CCCCN(CCCC)c1ccc(C(=N)c2ccc(N(CCCC)CCCC)cc2)cc1	-92.9% (active)
Cc1cc(C(=O)Nc2sc3c(c2C(N)=O)CCC(=O)C3)ccc1OCCN1CCCCC1	112%
CC(C)(C)C(=O)/C=c1/[nH]c(=O)/c(=C/c2ccccc2O)s1	17.2%
COC(=O)/C=C/c1cc(OC(C)=O)c2c(c1)C(C(=O)OC)C(c1ccc(OC(C)=O)c(OC(C)=O)c1)O2 (stereo not drawn)	35.8%
COc1cc2c(c(OC)c1OC)C(=O)CC(c1cccc(C(=O)Nc3cccc(Br)c3)c1)O2 (stereo not drawn)	71%
COC(=O)c1nc(N)nc(C(=O)OC)c1C(=O)c1ccc(F)cc1	101%
Cn1cc(-c2csc(-c3cn(CCN)c4ccccc34)n2)c2cccnc21	23.2%
Cc1cc(N2CCN(CC(=O)Nc3ccc4c(ccn4C)c3)CC2)nc(N2CCCCCC2)n1	65.1%
C=C1C(=O)O[C@H]2[C@H]1CC/C(COC(=O)C(=O)c1c[nH]c3ccc(Cl)cc13)=C\CC[C@@]1(C)O[C@@H]21	-67.3% (active)
CCN(CC)CC#CCOC(=O)[C@]1(C)CCC[C@@]2(C)[C@H]1CC(C=O)=C1C=C(C(C)C)CC[C@@H]12	41.5%
Cc1cnc(/C=N\NC(N)=S)c2cccc(N)c12	-27.7% (active)
CC(C)(C)N1CC(OC(N)=O)C1	84.9%
OCCN1CCCCCCC1	101%
CC(=O)[C@@H]1CCC=C2CC[C@]3(C)[C@@H](CC[C@@H]4[C@@]5(C)CCCNC(C)(C)[C@@H]5CC[C@]43C)[C@H]21	-77.9% (active)
CCN1CCN(c2ccc(Nc3cc(-c4cccnc4Nc4c(Cl)c(OC)cc(OC)c4Cl)ncn3)cc2)CC1	89.6%
O=S(=O)(NCCCNc1nccc(-c2c(-c3ccc(F)c(O)c3)nc3sccn23)n1)c1ccccc1	82.4%
CC(=O)OC[C@H]1OC(Sc2sc(C(=O)c3ccc(Br)cc3)c(N)c2-c2nc3ccccc3s2)[C@H](OC(C)=O)[C@@H](OC(C)=O)[C@@H]1OC(C)=O (stereo partly drawn)	71.5%
Cc1nc2ccccc2c(/C=C/c2ccccc2)c1C(=O)/C=C/c1ccc(C(F)(F)F)cc1	-67.8% (active)
Cn1cc(-c2nnc(N)nc2-c2c[nH]c3ccc(F)cc23)c2cc(F)ccc21	-15.1% (active)
CC(=O)c1cc2c(N)c(C(=O)Nc3cccc(Cl)c3)sc2nc1C	45.3%
Cn1nc(C(F)(F)F)c(-c2cc(C(F)(F)F)cc(C(F)(F)F)c2)c1-c1ccc(OCc2ccc(Cl)cc2)cc1O	-5% (active)
COc1ncc(-c2ccc3ncnc(Nc4cccc(Cl)c4)c3c2)cc1NS(=O)(=O)CCN1CCOCC1	-52.8% (active)

SMILES	growth
C=C(C)[C@@H]1CCC[C@]2(COS(=O)(=O)c3ccc(C)cc3)CC[C@]3(C)[C@@H](CC[C@@H]4[C@@]5(C)CCCNC(C)(C)[C@@H]5CC[C@]43C)[C@@H]12	-78.2% (active)
CCN(CC)c1ccc(/C=C2/NC(=O)NC2=O)cc1	37.8%
Oc1ccc(CN(Cc2ccc(C(F)(F)F)cc2)Cc2ccc(O)c3ncccc23)c2cccnc12	4.04% (active)
O=C(Cc1ccc(/C=C/C(=O)c2ncc[nH]2)cc1)Nc1cc(C(F)(F)F)cc(C(F)(F)F)c1	65.3%
c1ccc2sc(SSN3CC4CCC(CC4)C3)nc2c1	122%
CC(C)(C)c1cc(-c2nc3ccc(N4CCN(S(C)(=O)=O)CC4)cc3[nH]2)cc(C(C)(C)C)c1O	96.1%
CC(=O)/C(N=Nc1ccc2oc(=O)ccc2c1)=C(\C)O	9.38% (active)
O=C(CC(=O)C(F)(F)C(F)(F)C(F)(F)F)c1cc2ccccc2o1	112%
CN(c1ncccc1CNc1nc(Nc2ccc3c(c2)CC(=O)N3)ncc1C(F)(F)F)S(C)(=O)=O	-44.5% (active)
CC/C(Cc1ccccc1)=C(\c1ccc(OCCCN(C)C)cc1)c1ccc(OC(=O)NCc2ccccc2)cc1	56.8%
COC(=O)[C@]12CC[C@@H](C)[C@H](C)[C@@H]1C1=CC[C@@H]3[C@@]4(C)C(C=O)=C[C@@](C)(CO)[C@@H]4[C@H](O)C[C@@]3(C)[C@]1(C)CC2	-12% (active)
O=C1c2c(c3c4ccccc4n(CCCCCCN4CCOCC4)c3c3[nH]c4ccccc4c23)C(=O)N1O	103%
CCCCCCCCCCSC(=N)N (tested in a mixture with another compound)	-9.42% (active)
COc1cc(C(=O)c2cc(C(C)=O)c3cccc(C)n23)cc(OC)c1OC	15.4%
COC(=O)CSc1ccc(Cl)cc1	126%
COc1cc2oc(-c3cccc(NC(=O)c4cc(N)ccc4Cl)c3)cc(=O)c2c(OC)c1OC	95.3%
NNc1ncnc2nc[nH]c12	36.8%
Cc1ccc(-n2c3c(c(-c4ccccc4)c2-c2ccccc2)C2=NCCN2C=N3)cc1	81.8%
O=C1CC23OC(C(O)c4ccccc4N12)C1C(c2ccccc2)=NOC13 (stereo not drawn)	40.9%
Cc1cc(C)c(S(=O)(=O)/N=c2/n(-c3ccccc3)nc3n2CCN3C2=NCCN2)c(C)c1	30%
CC(C)(N)CO[C@H]1C[C@H]2CC[C@@]1(C)C2(C)C	84%
COc1ccc(CCNc2nc(SC)nc(-c3cccc([N+](=O)[O-])c3)c2C#N)cc1OC	84.8%
Nc1ccc(Cl)c(S(=O)(=O)O)c1	99.3%
CCc1ccc(NC(=O)N[C@@H](Cc2cccc(F)c2)C(=O)N[C@@H]2C(=O)N3CCC[C@H]3C(=O)N3CCCC[C@H]3C(=O)N[C@@H](CO)C(=O)N3C[C@H](C)C[C@H]3C(=O)O[C@H]2C)c(F)c1	-7.85% (active)
O=C1OC(C(Cl)(Cl)Cl)OC1C(Cl)(Cl)Cl (stereo not drawn)	109%
COc1cc(C2CC(=O)Nc3c2c(C)nn3-c2nc3ccccc3[nH]2)cc(OC)c1OC (stereo not drawn)	96.9%
